# Laboratory results reported in the supplement of paper PMC13380429.
# Unmarked numbers belong to inactive results.
# Tested on: Vero E6 infected with SARS-CoV-2
# Assay: inhibition of SARS-CoV-2 cytopathic effect; higher = more antiviral protection, active = above 15
# Conditions: 48 h
Compound,inhibition of SARS-CoV-2 cytopathic effect (1 nM),inhibition of SARS-CoV-2 cytopathic effect (8.33 nM),inhibition of SARS-CoV-2 cytopathic effect (100 nM),inhibition of SARS-CoV-2 cytopathic effect (833.33 nM),inhibition of SARS-CoV-2 cytopathic effect (10000 nM)
CC[C@]1(O)C[C@@H]2CN(CCc3c([nH]c4ccccc34)[C@@](C(=O)OC)(c3cc4c(cc3OC)N(C)[C@H]3[C@@](O)(C(N)=O)[C@H](O)[C@]5(CC)C=CCN6CC[C@]43[C@@H]65)C2)C1 [vindesine],0.4%,0.16%,-1.63%,0.62%,-2.18%
C=C[C@@H]1C[C@]1(NC(=O)[C@@H]1C[C@@H](Oc2ncc(OC)c3ccc(Cl)cc23)CN1C(=O)[C@@H](NC(=O)OC(C)(C)C)C(C)(C)C)C(=O)NS(=O)(=O)C1CC1 [asunaprevir],-0.2%,0.38%,3.96%,2.81%,-1.88%
CCC1(C)CC(=O)NC1=O (stereo not given) [ethosuximide],-0.56%,1.45%,1.18%,1.39%,-4.8%
CCN[C@@H](C)Cc1cccc(C(F)(F)F)c1 [dexfenfluramine],1.76%,-0.09%,2.9%,-3.54%,0.8%
Cc1c(NC(=O)N2CCOCC2)ccc2c1c1ccccc1n2C(C)C,0.94%,-0.34%,-2.07%,2.48%,0.62%
O=C1COc2nccc(-c3ccccc3F)c2CN1Cc1cc(C(F)(F)F)cc(C(F)(F)F)c1,-0.76%,-1.69%,-0.49%,-2.79%,-1.55%
CC(C)(COP(=O)(O)OP(=O)(O)OC[C@H]1O[C@@H](n2cnc3c(N)ncnc32)[C@H](O)[C@@H]1OP(=O)(O)O)[C@@H](O)C(=O)NCCC(=O)NCCS [coenzyme-A],-2.14%,0.97%,2.41%,1.91%,2.93%
NC(=O)CC[C@H](N)C(=O)O [L-glutamine],0.7%,2.45%,0.59%,0.71%,-2.64%
CCOC(=O)c1ncn2c1CN(C)C(=O)c1cc(N=[N+]=[N-])ccc1-2,3.15%,7.03%,2.59%,-0.14%,-2.15%
C[C@]12CCC(=O)C[C@@H]1CC[C@@H]1[C@@H]2CC[C@]2(C)[C@@H](O)CC[C@@H]12 [Dihydrotestosterone],-0.75%,-1.02%,-1.92%,-2.8%,-3.3%
CCCC[C@H](NC(=O)[C@@H]1[C@@H]2[C@H](CN1C(=O)[C@@H](NC(=O)NC1(CS(=O)(=O)C(C)(C)C)CCCCC1)C(C)(C)C)C2(C)C)C(=O)C(=O)NC1CC1 [narlaprevir],0.96%,1.32%,0.06%,3.2%,0.24%
CC(=O)NCCC(=O)N[C@@H](Cc1c[nH]cn1)C(=O)O [N-acetylcarnosine],1.19%,1.23%,-0.15%,-2.97%,4.18%
Fc1ccc(-n2cc(CCCCN3CCC4(CC3)OCc3ccccc34)c3ccccc32)cc1 [siramesine],0.05%,1.88%,1.49%,4.24%,28.7% (active)
C[C@@H]1CC[C@H]2[C@@H](C)C(=O)O[C@@H]3O[C@@]4(C)CC[C@@H]1[C@]32OO4 [artemisinin],0.52%,0.05%,3.13%,3.83%,1.16%
C[C@@H](CN1CCC(Cc2ccccc2)CC1)[C@@H](O)c1ccc(O)cc1,-1.15%,-0.92%,-0.78%,-2.61%,-5.49%
C[C@H](NCc1ccc(OCc2ccccc2F)cc1)C(N)=O [priralfinamide],-0.13%,7.24%,6.27%,0.58%,-1.48%
COc1cc2/c(=N/c3ccc(Br)cc3F)nc[nH]c2cc1OCC1CCN(C)CC1 [vandetanib],-1.28%,2.63%,-1.67%,-6.04%,-3.93%
CNc1nc(-c2ccc3c(N)n[nH]c3c2)cc(N2C[C@@H](C(=O)NC3CCCCC3)CC[C@H]2C)n1,2.6%,3.93%,1.23%,0.1%,-5.35%
CCc1cncnc1N1CCN(Cc2nc3cc(C(F)(F)F)ccc3[nH]2)CC1,1.34%,-0.7%,1.45%,8.5%,-4.66%
